Compounds without any hit were thinned out: in the full panel of roughly 83,000, 20% have a hit.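 Cells were grown in 96-well plates and exposed to the test compound at a single concentration for 48 hours; results are reported as percent growth, with values below 10 considered active.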 A number with no mark means an inactive call. The source made the active and inactive calls.

In this assay the test system is HL-60(TB) leukemia. Put plainly: NCI-60 one-dose screen, 48 h (100 = growth as untreated, 0 = no growth, -100 = all killed). The note with it: 10 µM unless noted.
`CC(C)Oc1nc2c(c(=O)n(C)c(=O)n2C)n1C`: the growth is 95.3%. In the case of `COC(=O)C1=C(C(=O)OC)C23C=C(C)C1C2=C(C)C1(CC1)[C@@](C)(O)C3=O` (stereo not given in full), the growth was 25.6%. For the molecule `CC(C)(C)c1ccc(OC(=O)Nc2ccccc2)cc1`, the growth is 95.9%. Consider `CN1CCN(Cc2ccc(NC(=O)c3cncc(C#Cc4c(N)ncc5ccc(C#N)cc45)c3)cc2C(F)(F)F)CC1`, for which the growth is 9.71% (active). Next, `CCC1NC(=O)c2cc(S(N)(=O)=O)c(Cl)cc2N1` (stereo not given): 120%; `Cc1ccc(S(=O)(=O)N2CCc3ccc(O)c4c3C2CCc2ccccc2-4)cc1` (stereo not given): 91.3%; `CCN(CC)c1ccc(N=Nc2cc(Cl)ccc2Cl)c(NC(=O)CCC(=O)O)c1`: 119%. Turning to `CCCCOc1c(N)cccc1C(=O)OCCN(CC)CC`, the growth is 64.3%.

In the case of `CCNCCNc1cc(-c2ccc(C(F)(F)F)cc2)c(C#N)c2nc3cc(Cl)c(Cl)cc3n12`, the growth was -56.9% (active).

For `Clc1ncnc2scc(C3COc4ccccc4O3)c12` (stereo not given), the growth was 102%. For `O=C(O)c1cccc(CN2CCN(c3cc4c(cc3F)c(=O)c(C(=O)O)cn4C3CC3)CC2)c1O`, the growth was 99.4%.

Regarding `Cn1cnc([N+](=O)[O-])c1S(=O)(=O)Oc1ccccc1`, the growth is 54.3%. To `OC(CNc1ccnc2cc(Cl)ccc12)CNc1ccnc2cc(Cl)ccc12` belongs -5.79% (active). To `O=C(N/N=C/c1ccncc1)c1ccccc1Nc1cccc(C(F)(F)F)c1` belongs 77.7%. Consider `O=C(Nc1nc(Cl)nc(Nc2ccc(N3CCOCC3=O)cc2)n1)c1ccc(Cl)s1`, for which the growth was 68.7%. To `CCCCC(CCCC)(S(=O)(=O)CC)S(=O)(=O)CC` belongs 94.7%; to `O=C1Cc2cc(CCN3CCN(c4nsc5ccccc45)CC3)c(Cl)cc2N1`, 108%. To `Fc1ccc(CNCCNc2ncnc3c2cnn3-c2ccccc2)cc1` belongs 83.1%; to `CSC1=NCCCC1`, 99.8%; to `COc1ccc2c(c1)c(-c1nc(-c3c[nH]c4ncccc34)cs1)cn2CCCN1CCCCC1`, -60.8% (active). Turning to `O=S(=O)(O)c1ccc2cc(O)ccc2c1`, the growth is 100%. To `NS(=O)(=O)c1ccc(C(=O)NN2C(=O)c3c(Br)c(Br)c(Br)c(Br)c3C2=O)cc1` belongs 103%; to `O=C(O)Cc1cc(=O)[nH]n(-c2ccccc2)c1=O`, 95.3%; to `CCOC(=O)C1=C(C)c2ccc(OC)c(OC)c2C1`, 106%.

For the molecule `CCCC(=O)Nc1ccc2c(c1)CN1C(=O)c3ccccc3C1=N2`, the growth is 81.9%. Consider `CCCOc1ccc(/C=N/Nc2cc(C)nc3ccc(Br)cc23)cc1`, for which the growth is 55.3%.

With `COc1cc2c(C#N)n3c(c2cc1OC)C(=O)C(c1ccccc1)Oc1ccccc1-3` (stereo not given), the growth is 61.1%. Regarding `CCOc1cc(/C=C/C(=O)CC(=O)/C=C/c2ccc(OC(=O)CNCCN(CC)CC)c(OCC)c2)ccc1OC(=O)CNCCN(CC)CC`, the growth is -30.5% (active). With `O=C(O)c1ccc(CO)o1`, the growth is 85.6%.

Take `Cc1ccn2c3c(c(C(=O)O)c2c1)C(=O)c1ccccc1C3=O`: the growth was 73.2%. Take `Cc1ccc(-c2c3c(N)nc(-c4cccnc4)nc3nc3c2c(C)nn3-c2ccccc2)cc1`: the growth is 95.6%. To `Nc1nc2ccccc2c2c(=O)c3cc(F)ccc3sc12` belongs 99.4%. As for `CN(C)c1ccc(C(=O)c2ccc(N(C)C)c(N)c2)cc1N`, the growth was 7.38% (active).

Turning to `Cc1nc(Sc2nc3ccc([N+](=O)[O-])cc3s2)sc1C`, the growth is -41.7% (active). As to `Ic1ccccc1I`, the growth is 94.1%. Regarding `O=C(CI)Nc1ccc(O)c2ccccc12`, the growth is -11.9% (active).

`Cc1nc(-c2ccccc2)sc1CC#N`: the growth is 93.9%. To `CC1=C(C(=O)Nc2ccccc2)C(c2ccc3c(c2)OCCO3)NC(=O)N1` (stereo not given) belongs 106%; to `CCSc1ncnc2c1ncn2C1OC(CO)C(O)C1O` (stereo not given), 20.2%. Next, `O=C1N=C(N2CCOCC2)S/C1=C\c1cn(-c2ccccc2)nc1-c1ccccc1`: 105%.

Values taken from PubChem BioAssay (NCI).
